# Data reported in PubChem BioAssay (NCATS).
# Where “and” joins values, the source holds several entries; their conditions need not be identical. Identical values can stand only once. Values without a mark were called inactive. Results filed as inconclusive are left out. Calls of active or inactive are those of the source. Unless noted, calls come from the whole dose curve; as a rule, active = well fitted curve in the direction sought with a large enough effect; inconclusive = small, poorly fitted or top-dose-only effect, or another doubt; inactive = no such curve, though single readings can be large; an effect the other way counts as inactive or inconclusive.
# Key:
# [1] = test system: Tov112D; experiment: Primary qHTS to identify gynecologic anti-cancer compounds using libraries of approved drugs and bioactive compounds (AID 1345084); settings: Gynecologic cancer cell panel viability, ATPlite luminescence, 48 h; series mostly up to 57.5 µM; note: nearly all actives have a fitted effect of over 55% in size; note: potency is the fitted concentration of half-maximal effect
# Procedure, shortened: (§1)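 Measured: luminescence after ATPlite addition (15 min, RT). Exposure: 48 h, 37 C, 5% CO2.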
# [2] = Drug repurposing screens with cells derived from glioblastoma tumor samples (AID 1345199); settings: GBM patient neurospheres viability, ATP luminescence, 48 h; for Potency: tumour line A; note: potency is the fitted concentration of half-maximal effect; for activity, negative = cell killing: % is set by controls: 0 for no effect and ±100 for the full control effect; for all read-outs here: nearly all actives have a fitted effect of over 40% in size
# Procedure, shortened: (§2)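 Four patient lines of CD133+ GBM neurospheres were screened at several concentrations; hits were retested in those lines plus three slower-growing GBM lines, using 48-hour treatment and ATP-based viability.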
# [3] = test system: astro; experiment: as above; settings: viability, ATP luminescence, 48 h; series mostly up to 45.9 µM
# Procedure, shortened: as §2
# [4] = test system: Tov-21-G; experiment: Primary qHTS to identify gynecologic anti-cancer compounds using libraries of approved drugs and bioactive compounds (AID 1345084); settings: Gynecologic cancer cell panel viability, ATPlite luminescence, 48 h; series mostly up to 57.5 µM; note: nearly all actives have a fitted effect of over 55% in size; note: potency is the fitted concentration of half-maximal effect
# Procedure, shortened: as §1
# [5] = target: Nuclear receptor subfamily 1 group I member 2 (Rattus norvegicus) (UniProt Q9R1A7); experiment: qHTS assay for small molecule activators of the rat pregnane X receptor (rPXR) signaling pathway (AID 651751; call rule not given here; note: 0% is about no effect); settings: rPXR reporter cells, luciferase (One-Glo), 24 h
# Sequence of Nuclear receptor subfamily 1 group I member 2 (Rattus norvegicus) (Q9R1A7 whole entry, looked up): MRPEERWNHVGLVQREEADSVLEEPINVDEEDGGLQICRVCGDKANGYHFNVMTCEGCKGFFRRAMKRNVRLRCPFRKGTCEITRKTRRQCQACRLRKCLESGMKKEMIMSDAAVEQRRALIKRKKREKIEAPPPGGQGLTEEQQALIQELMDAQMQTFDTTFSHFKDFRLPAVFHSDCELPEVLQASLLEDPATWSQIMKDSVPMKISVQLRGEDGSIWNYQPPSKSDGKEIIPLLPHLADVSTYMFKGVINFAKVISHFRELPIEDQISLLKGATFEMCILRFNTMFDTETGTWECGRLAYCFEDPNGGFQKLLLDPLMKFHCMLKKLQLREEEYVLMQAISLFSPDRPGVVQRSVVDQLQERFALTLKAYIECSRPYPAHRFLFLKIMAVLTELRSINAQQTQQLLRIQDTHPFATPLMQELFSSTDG
# [6] = test system: SKOV3; experiment: Primary qHTS to identify gynecologic anti-cancer compounds using libraries of approved drugs and bioactive compounds (AID 1345084); settings: Gynecologic cancer cell panel viability, ATPlite luminescence, 48 h; series mostly up to 57.5 µM; note: nearly all actives have a fitted effect of over 55% in size; note: potency is the fitted concentration of half-maximal effect
# Procedure, shortened: as §1
# [7] = qHTS assay for small molecule activators of the human pregnane X receptor (PXR) signaling pathway (AID 720659; call rule not given here; note: 0% is about no effect); settings: DPX-2 HepG2 CYP3A4-luciferase, 24 h; series mostly up to 92.3 µM
# [8] = qHTS assay to identify inhibitors of the type 1 interferon - major histocompatibility complex class I in skeletal muscle: Counter screen cell viability and HiBit confirmation (AID 1347412); settings: iHSKM muscle cells + IFN-b, HiBiT or CellTiter-Glo, 24 h; note: potency is the fitted concentration of half-maximal effect; nearly all actives have a fitted effect of over 60% in size
# Procedure, shortened: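 Myoblasts (C25cl48, HLA-B HiBiT) seeded in medium without dexamethasone, IFN-b 4 ng/ml added except unstimulated columns; 1 hr later compounds pinned (12-pt 1:3, top 46 uM final). Incubated 24 hrs, lysed 10 min, luminescence measured.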
# [9] = at 45.9 µM (top of the series), tumour line B
# [10] = at 45.9 µM (top of the series), tumour line D
# [11] = at 46.1 µM (top of the series), tumour line C
# [12] = at 20 µM (top of the series), tumour line C
# [13] = at 21.2 µM (top of the series), tumour line B
# [14] = at 21.2 µM (top of the series), tumour line D
smiles,measurement,setting,value
CC(=O)Oc1cccc2c1C(=O)c1c(OC(C)=O)cc(C(=O)O)cc1C2=O,outcome,[1],inactive
same,"activity, negative = cell killing",[2]; [9],-17.6%
same,"activity, negative = cell killing",[2]; [10],-16.7%
same,Potency,[3],inactive
Cc1c(N)nc([C@H](CC(N)=O)NC[C@H](N)C(N)=O)nc1C(=O)N[C@H](C(=O)N[C@H](C)[C@@H](O)[C@H](C)C(=O)N[C@H](C(=O)NCCc1nc(-c2nc(C(=O)NCCCCN=C(N)N)cs2)cs1)[C@@H](C)O)[C@@H](O[C@@H]1O[C@@H](CO)[C@@H](O)[C@H](O)[C@@H]1O[C@H]1O[C@H](CO)[C@@H](O)[C@H](OC(N)=O)[C@@H]1O)c1cnc[nH]1,"activity, negative = cell killing",[2]; [9],-16.7%
same,"activity, negative = cell killing",[2]; [11],-15.4%
O=C(Nc1ccc(O)cc1)c1ccccc1O,"activity, negative = cell killing",[2]; [11],-27.7%
Oc1ccc(/C=C/c2cc(O)cc(O)c2)cc1,Potency,[4],22.4 µM (active)
same,Potency,[3],4.47 µM (active)
same,max response,[5],-2.85% and -10.8%
C#C[C@]1(O)CC[C@@H]2[C@H]3CCC4=CC(=O)CC[C@H]4[C@H]3C(=C)C[C@@]21CC,"activity, negative = cell killing",[2]; [9],2.86%
same,"activity, negative = cell killing",[2]; [10],-28.7%
same,Potency,[2],22.4 µM (active)
CS(=O)(=O)c1ccc([C@@H](O)[C@@H](COC(=O)CN)NC(=O)C(Cl)Cl)cc1,"activity, negative = cell killing",[2]; [9],-20.1%
same,"activity, negative = cell killing",[2]; [11],-21.6%
O=C(OCc1ccccc1)c1ccc(O)cc1,outcome,[6],inactive
same,Potency,[4],inactive
same,outcome,[1],inactive
same,"activity, negative = cell killing",[2]; [9],-16.7%
same,"activity, negative = cell killing",[2]; [10],-12.6%
same,"activity, negative = cell killing",[2]; [11],10.4%
same,Potency,[3],inactive
same,max response,[5],2.15%
same,outcome,[7],inactive
C[C@H]1O[C@@H](O[C@H]2[C@@H](O)C[C@H](O[C@H]3[C@@H](O)C[C@H](O[C@H]4CC[C@@]5(C)[C@H](CC[C@@H]6[C@@H]5C[C@@H](O)[C@]5(C)[C@@H](C7=CC(=O)OC7)CC[C@]65O)C4)O[C@@H]3C)O[C@@H]2C)C[C@H](O)[C@@H]1O,Potency,[4],0.1 µM (active)
same,Potency,[3],0.316 µM (active)
same,Potency,[8],0.0394 µM (active)
same,max response,[5],-0.0646% and -4.92%
same,outcome,[7],inactive
COc1cc(C)c(/C=C/C(C)=C/C=C/C(C)=C/C(=O)O)c(C)c1C,"activity, negative = cell killing",[2]; [9],-16.3%
same,"activity, negative = cell killing",[2]; [10],8.72%
same,"activity, negative = cell killing",[2]; [11],-9.52%
N[C@@H](Cc1cc(I)c(Oc2ccc(O)c(I)c2)c(I)c1)C(=O)O,outcome,[6],inactive
same,Potency,[4],inactive
same,outcome,[1],inactive
same,"activity, negative = cell killing",[2]; [9],0.914%
same,"activity, negative = cell killing",[2]; [11],-18.1%
same,Potency,[2],11.2 µM (active)
same,Potency,[3],inactive
same,max response,[5],-4.55%
same,outcome,[7],inactive
CN(C)CCCSc1ccccc1NC(=O)/C=C/c1ccccc1,outcome,[6],inactive
same,Potency,[4],inactive
same,outcome,[1],inactive
same,"activity, negative = cell killing",[2]; [9],-25.4%
same,Potency,[2],10 µM (active)
same,Potency,[3],inactive
CCOC(=O)C1=C(COCCN)NC(C)=C(C(=O)OC)C1c1ccccc1Cl (stereo unspecified),"activity, negative = cell killing",[2]; [9],-28.9%
same,Potency,[2],11.2 µM (active)
Nc1ccc(N=Nc2ccccc2)c(N)n1,outcome,[6],inactive
same,Potency,[4],inactive
same,outcome,[1],inactive
O=C1c2ccccc2C(=O)c2c1ccc(O)c2O,Potency,[4],inactive
same,outcome,[1],inactive
same,"activity, negative = cell killing",[2]; [9],-22.8%
same,"activity, negative = cell killing",[2]; [11],-2.45%
same,Potency,[3],inactive
CSc1nc2cc(Oc3cccc(Cl)c3Cl)c(Cl)cc2[nH]1,"activity, negative = cell killing",[2]; [9],-12.6%
O=C(O)CCC(=O)c1ccc(-c2ccccc2)cc1,outcome,[6],inactive
same,Potency,[4],inactive
same,outcome,[1],inactive
same,"activity, negative = cell killing",[2]; [12],-5.86%
same,"activity, negative = cell killing",[2]; [13],-10%
same,"activity, negative = cell killing",[2]; [14],-17.7%
same,Potency,[3],inactive
COc1ccc(C[C@H](C)NC[C@@H](O)c2ccc(O)c(NC=O)c2)cc1,Potency,[4],inactive
same,"activity, negative = cell killing",[2]; [10],-10.9%
same,"activity, negative = cell killing",[2]; [11],-28.7%
same,Potency,[2],17.8 µM (active)
same,Potency,[3],inactive
CNC(=O)C[C@@H](N)C(=O)N[C@@H](C(=O)N[C@@H]1C(=O)N2[C@@H]1SC(C)(C)[C@@H]2C(=O)O)c1ccc(O)cc1,"activity, negative = cell killing",[2]; [9],-11.1%
same,"activity, negative = cell killing",[2]; [11],-11.3%
Nc1nc(NC2CC2)c2ncn([C@@H]3C=C[C@@H](CO)C3)c2n1,"activity, negative = cell killing",[2]; [11],-22.1%
same,Potency,[2],35.5 µM (active)
CCCCC/C=C\CCC(=O)N[C@H]1[C@H](Oc2c3cc4cc2Oc2ccc(cc2Cl)[C@@H](O[C@@H]2O[C@H](CO)[C@@H](O)[C@H](O)[C@H]2NC(C)=O)[C@@H]2NC(=O)[C@H](NC(=O)[C@@H]4NC(=O)[C@H]4NC(=O)[C@@H](Cc5ccc(c(Cl)c5)O3)NC(=O)[C@H](N)c3ccc(O)c(c3)Oc3cc(O)cc4c3)c3ccc(O)c(c3)-c3c(O[C@H]4O[C@H](CO)[C@@H](O)[C@H](O)[C@@H]4O)cc(O)cc3[C@@H](C(=O)O)NC2=O)O[C@H](CO)[C@@H](O)[C@@H]1O,"activity, negative = cell killing",[2]; [12],-16.8%
same,"activity, negative = cell killing",[2]; [13],-7.38%
same,"activity, negative = cell killing",[2]; [14],-14.2%
C=C1[C@H](CO)[C@@H](O)C[C@@H]1n1cnc2c(=O)[nH]c(N)nc21,outcome,[6],inactive
same,Potency,[4],inactive
same,outcome,[1],inactive
same,"activity, negative = cell killing",[2]; [9],-13.2%
same,"activity, negative = cell killing",[2]; [11],-24%
same,Potency,[3],inactive
C=C1CC[C@H](O)CC1=C/C=C1\CCC[C@]2(C)[C@@H]([C@H](C)/C=C/[C@H](C)C(C)C)CC[C@@H]12,outcome,[6],inactive
same,Potency,[4],inactive
same,outcome,[1],inactive
same,"activity, negative = cell killing",[2]; [11],6.83%
same,Potency,[2],10 µM (active)
Cc1ccc(S(=O)(=O)NC(=O)N[C@@H](C)Cc2ccccc2)cc1,"activity, negative = cell killing",[2]; [9],-12%
same,"activity, negative = cell killing",[2]; [10],-19.4%
same,"activity, negative = cell killing",[2]; [11],-17.1%
